# SMN2 splice enh – enhancers of SMN2 splice variant expression. HEK293 SMN2-luciferase splicing reporter, luminescence, 30-36 h. Potency, µM (doses to about 46.1 µM), without a hit: top-dose activity change, positive = activation, most hits filed as activators. 210,000 tested, 2.8% active. AID 1458; also: % of control where 0% means no effect; nearly all actives have a fitted effect of over 55% in size
#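 HEK293 cells carry an SMN2 […]–luciferase reporter in which exon 7 inclusion puts luciferase in frame. Cells were plated 10-12 h before compound addition, then incubated 30-36 h at 37C. ONE-Glo luminescence was read; sodium butyrate at 4.5 mM final served as control.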
# ELG1 repair inh – inhibitors of ELG1-dependent DNA repair in HEK293T cells. HEK293T ELG1-luciferase reporter, luminescence, 16 h; DNA damage induced by 5-fluorouridine. Potency, µM (top dose mostly 46.1 µM), for inactives: top-dose activity change, negative = inhibition, actives largely listed as inhibitors. 330,000 tested, 2.3% active. AID 504467; also: % is scaled to controls: 0 for no effect and ±100 for the full control effect; nearly all actives have a fitted effect of over 55% in size
#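 Step one: seed 2,000 cells per well. Step two: pin-transfer compound or DMSO alongside 5-fluorouridine. Step three: incubate 16 hr, 37 °C, 5% CO2. Step four: add ONE-Glo, wait 30 min, read luminescence.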
# NPC1 prom act – activates the NPC1 promoter; 320,000 tested, 2.4% active; Huh7 NPC1 promoter luciferase reporter, 24 h; Potency, µM (doses to about 9.22 µM), for the others: at the highest dose activation, hits mostly activators; also: % of control where 0% means no effect; nearly all actives have a fitted effect of over 60% in size
#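 Quantitative HTS used a cell-based reporter: Huh7 cells stably bearing the NPC1 promoter upstream of luciferase were treated with compounds for 24 h, and promoter activation was read as luminescence.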
# Rab9 promoter act – activators of Rab9 promoter; Huh7 Rab9 promoter-luciferase reporter, luminescence, 24 h; Potency, µM (top dose mostly 9.22 µM), for the others: at the highest dose activation, negative = inhibition, most hits filed as activators; 320,000 tested, 2.8% active; AID 485297; also: % of control where 0% means no effect; nearly all actives have a fitted effect of over 60% in size
#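 Huh7 cells stably carrying Rab9 promoter–luciferase reporter, plated 1500 cells/well, compound added after 2 h and incubated 24 h at 37 °C; luciferase luminescence then read after 10 min with detection reagent.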
# ELG1 genotoxic – genotoxicity induction in ELG1-luciferase HEK293T cells. AID 504466. Potency, µM (highest dose often 46 µM), for inactives: at the highest dose activity change, positive = activation, usual class: activators. HEK293T ELG1-luciferase reporter, luminescence, 16 h. 330,000 tested, 1.3% active; also: % of control where 0% means no effect; nearly all actives have a fitted effect of over 60% in size
#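 Genotoxic stress is detected as increased luminescence from luciferase-tagged ELG1 in HEK293T cells, measured with ONE-Glo after a 16 hr treatment at 37 °C.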
# FLuc counter – firefly luciferase modulation, counter-screen for miR-21 project | 360,000 tested, 6.9% active | P08659 | purified FLuc, Km substrates, luminescence inhibition | Potency, µM (doses to about 57.5 µM), inactives show at the highest dose activity change, negative = inhibition, usual class: inhibitors | AID 588342;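 also: plate controls were vehicle for no effect and reference inhibitor for full effect; nearly all actives have a fitted effect of over 55% in size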
#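 Biochemical qHTS of compounds, final roughly 60 µM downward over six points, against 10 nM purified firefly luciferase using Km concentrations of substrates (10 uM D-luciferin, 10 uM ATP) in Tris acetate pH 7.5 buffer; luminescence output.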
# ELG1 FLuc counter – luciferase inhibition in cell-free luciferin readout for ELG1 hits | shares compounds with ELG1 repair inh | cell-free firefly luciferase luminescence counter-screen, ViewLux | Potency, µM (top dose mostly 46.1 µM), for the others: top-dose activity change, negative = inhibition, usual class: inhibitors | 350 tested, 3% active | AID 624247; also: % is scaled to controls: 0 for no effect and ±100 for the full control effect
# ELG1 Luc conf – inhibits ELG1-dependent DNA repair in HEK293T cells, confirmed; HEK293T ELG1-luciferase levels, luminescence; cells co-treated with 5-fluorouridine; 670 tested, 68% active; shares compounds with ELG1 repair inh; Potency, µM (doses to about 46.1 µM), for inactives: at the highest dose activity change, negative = inhibition, actives largely listed as inhibitors; also: % is scaled to controls: 0 for no effect and ±100 for the full control effect; nearly all actives have a fitted effect of over 55% in size
# Target sequence (Q96QE3 whole entry, looked up): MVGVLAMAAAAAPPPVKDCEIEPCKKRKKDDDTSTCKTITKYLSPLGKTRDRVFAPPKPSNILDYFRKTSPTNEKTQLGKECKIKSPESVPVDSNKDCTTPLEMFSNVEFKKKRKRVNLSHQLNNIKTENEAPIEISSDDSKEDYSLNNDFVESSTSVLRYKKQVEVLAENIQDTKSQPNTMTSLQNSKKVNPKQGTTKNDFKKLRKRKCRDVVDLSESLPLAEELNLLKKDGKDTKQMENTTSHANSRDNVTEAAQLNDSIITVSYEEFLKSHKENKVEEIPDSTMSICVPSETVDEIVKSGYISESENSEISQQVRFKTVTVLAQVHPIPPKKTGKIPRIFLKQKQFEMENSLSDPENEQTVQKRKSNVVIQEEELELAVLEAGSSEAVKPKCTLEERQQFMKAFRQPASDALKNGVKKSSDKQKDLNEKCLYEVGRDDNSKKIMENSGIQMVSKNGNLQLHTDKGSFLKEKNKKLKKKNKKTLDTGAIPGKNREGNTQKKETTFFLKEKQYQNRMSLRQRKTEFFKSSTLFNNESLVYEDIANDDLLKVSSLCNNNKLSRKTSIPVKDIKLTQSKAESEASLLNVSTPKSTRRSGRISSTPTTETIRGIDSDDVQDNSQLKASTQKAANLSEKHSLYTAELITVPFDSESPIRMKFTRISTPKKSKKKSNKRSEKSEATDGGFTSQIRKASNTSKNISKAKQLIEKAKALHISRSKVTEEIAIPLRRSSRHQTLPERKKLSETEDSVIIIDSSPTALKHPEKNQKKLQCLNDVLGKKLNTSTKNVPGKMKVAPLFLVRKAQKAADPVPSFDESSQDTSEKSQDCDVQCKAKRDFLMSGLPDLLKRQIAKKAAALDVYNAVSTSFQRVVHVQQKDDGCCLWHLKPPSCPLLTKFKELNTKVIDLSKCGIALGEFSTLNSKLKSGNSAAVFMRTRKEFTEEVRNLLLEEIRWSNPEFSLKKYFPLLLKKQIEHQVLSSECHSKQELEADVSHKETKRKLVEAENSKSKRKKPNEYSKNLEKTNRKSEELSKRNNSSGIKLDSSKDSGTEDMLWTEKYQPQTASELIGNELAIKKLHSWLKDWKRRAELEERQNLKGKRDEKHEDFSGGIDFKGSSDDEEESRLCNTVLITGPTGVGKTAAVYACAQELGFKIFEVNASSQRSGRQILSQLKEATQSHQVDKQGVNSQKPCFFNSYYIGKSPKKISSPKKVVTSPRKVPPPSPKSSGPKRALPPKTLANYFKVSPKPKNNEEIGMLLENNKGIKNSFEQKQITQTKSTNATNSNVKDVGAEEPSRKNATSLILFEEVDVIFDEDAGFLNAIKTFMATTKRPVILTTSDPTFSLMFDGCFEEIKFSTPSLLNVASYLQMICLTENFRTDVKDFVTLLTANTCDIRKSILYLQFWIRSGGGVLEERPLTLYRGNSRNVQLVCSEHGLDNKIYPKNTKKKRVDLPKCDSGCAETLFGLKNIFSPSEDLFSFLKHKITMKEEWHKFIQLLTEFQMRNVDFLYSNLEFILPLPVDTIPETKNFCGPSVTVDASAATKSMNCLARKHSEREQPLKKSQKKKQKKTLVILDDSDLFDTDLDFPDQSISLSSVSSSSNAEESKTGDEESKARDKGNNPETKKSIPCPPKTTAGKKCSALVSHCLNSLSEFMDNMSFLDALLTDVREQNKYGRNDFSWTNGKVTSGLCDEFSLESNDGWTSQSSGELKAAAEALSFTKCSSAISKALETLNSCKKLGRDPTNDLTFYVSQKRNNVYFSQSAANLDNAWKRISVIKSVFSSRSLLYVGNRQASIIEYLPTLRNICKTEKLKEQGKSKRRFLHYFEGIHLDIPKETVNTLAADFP
# ELG1 MMS Luc – inhibits ELG1-dependent repair under MMS stimulation in HEK293T cells; 670 tested, 53% active; shares compounds with ELG1 repair inh; Potency, µM (series often up to 46.1 µM), for inactives: at the top dose activity change, negative = inhibition, usual class: inhibitors; HEK293T luciferase-tagged ELG1 level, MMS stimulated; also: % is scaled to controls: 0 for no effect and ±100 for the full control effect; nearly all actives have a fitted effect of over 60% in size
# ELG1 5FU viab – confirmation of ELG1 repair inhibitors: viability with 5FU. shares compounds with ELG1 repair inh. cell viability with 5-FU, ELG1-dependent repair. Potency, µM (doses to about 46.1 µM), for inactives: at the highest dose activity change, negative = viability loss, hits mostly cytotoxic. 670 tested, under 10 active;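 also: ELG1-luc HEK293T cells cotreated with 5-fluorouridine at 10 µM final; viability measured 16 h after compound addition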
# ELG1 MMS cell – confirmation of ELG1 repair inhibitors: viability with MMS | shares compounds with ELG1 repair inh | Potency, µM (titrated, usually from 46.1 µM), inactives show at the top dose activity change, negative = viability loss, hits mostly cytotoxic | 670 tested, 33% active | AID 624251 | Cell viability with MMS, ELG1-dependent DNA repair;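 also: ELG1-luc HEK293T cells co-treated with 10 µM MMS; viability read 16 h after compound addition; % is scaled to controls: 0 for no effect and ±100 for the full control effect; nearly all actives have a fitted effect of over 60% in size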
# ELG1 unstim viab – unstimulated viability counter-screen for ELG1 repair hits; 900 tested, 8% active; Potency, µM (titrated, usually from 45.9 µM), inactives show at the highest dose activity change, negative = loss of viability, usual class: cytotoxic; cell viability counter-screen, unstimulated, luminescence; shares compounds with ELG1 repair inh; AID 624252;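 also: compound exposure lasted 16 hours before reading; % is scaled to controls: 0 for no effect and ±100 for the full control effect; nearly all actives have a fitted effect of over 55% in size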
# FLuc enzyme – counter-screen for ELG1 repair inhibitors: firefly luciferase inhibition | shares compounds with ELG1 repair inh | Potency, µM (top dose mostly 57.5 µM), without a hit: top-dose activity, negative = inhibition, hits mostly inhibitors | purified firefly luciferase, luminescence counter-screen | AID 624253 | 350 tested, 10% active; also: % is scaled to controls: 0 for no effect and ±100 for the full control effect
# Numbers without * were called inactive; u = inconclusive; x = no result shown; [ ] = another dose, or the depositor's remark. Hits are enriched below; roughly 9.4% of the tested compounds scored in any of these assays. Calls follow the shape of the dose curve; as a rule, active = well fitted curve in the direction sought with a large enough effect; inconclusive = small, poorly fitted or top-dose-only effect, or another doubt; inactive = no such curve, though single readings can be large; an effect the other way counts as inactive or inconclusive. Potency is read from the fitted curve at half-maximal effect.
SMILES,SMN2 splice enh,ELG1 repair inh,NPC1 prom act,Rab9 promoter act,ELG1 genotoxic,FLuc counter,ELG1 FLuc counter,ELG1 Luc conf,ELG1 MMS Luc,ELG1 5FU viab,ELG1 MMS cell,ELG1 unstim viab,FLuc enzyme
C[C@@H]1C[C@H](C)C[C@H](C)[C@@H](O)CC(=O)O[C@H]([C@H]2CCC[C@H]2C(=O)O)C/C=C/C=C(/C#N)[C@H](O)[C@@H](C)C1,x,x,x,x,x,x,u,0.4µM*,0.79µM*,u,6.3µM*,u,5%
C=C(Cl)CCl,8%,x,x,x,x,x,x,x,x,x,x,x,x
CCCCCOC(=O)c1ccccc1C(=O)OCCCCC,0%,x,x,x,x,x,x,x,x,x,x,x,x
COc1cc2c(cc1OC)C1C(=O)c3c(cc4c(c3O)C=CC(C)(C)O4)OC1CO2 (configuration not stated),-58%,x,x,x,x,x,-3%,u,0.71µM*,-4%,0.79µM*,u,u
CCCCCCCCCCCCCC(=O)O[C@@H]1[C@@H](C)[C@@]2(O)[C@H](C=C(CO)C[C@]3(O)C(=O)C(C)=C[C@@H]23)[C@@H]2C(C)(C)C12OC(C)=O (some centres not stated),15%,x,x,x,x,x,79%,x,x,x,x,u,u
O=[As](O)(O)c1ccc(NCc2ccccc2)cc1,-6%[9.22 µM],x,x,x,x,x,x,x,x,x,x,x,x
CC(=O)O/C(=C1/C[C@H]2[C@@H]3CC=C4C[C@@H](OC(C)=O)CC[C@]4(C)[C@@H]3CC[C@]2(C)C1=O)C(F)(F)F,-3%[9.22 µM],x,x,x,x,x,x,x,x,x,x,x,x
C[C@@H]1C[C@@H]2[C@H]([C@H]3C=C(COC(=O)c4ccccc4)[C@@H](O)[C@]4(O)[C@@H](O)C(OC(=O)c5ccccc5)=C[C@@]14C3=O)C2(C)C,x,x,x,x,x,x,96%,x,x,x,x,u,-1%
O=C1C(=O)c2cccc3cccc1c23,-15%,-6%,-10%,13%,u,1%,x,x,x,x,x,x,x
CC(=O)OC1CC[C@]2(C)C(CCC3C2CC[C@]2(C)C(C4=CC(=O)OC4)C(OC(C)=O)CC32O)C1 (some centres not stated),-88%,x,x,x,x,x,x,1.4µM*,0.89µM*,u,1.3µM*,0.63µM*,x
CC1=Nc2ccccc2/C1=C/c1c(O)[nH]c(=O)[nH]c1=O,x,8%,2%,4%,-1%,-2%,x,x,x,x,x,x,x
C[C@H]1CCC[C@@H](O)CCC/C=C/c2cc(O)cc(O)c2C(=O)O1,-65%,2.8µM*,-4%,-14%,-17%,3%,x,4µM*,4µM*,-7%,u,u,x
[Cl-].[Cl-].[Hg+2],-29%,x,x,x,x,x,x,x,x,x,x,x,x

# Bioassay records: PubChem, National Center for Advancing Translational Sciences (NCATS)
